Test results taken from PubChem BioAssay (EPA / NIEHS).
“And” between values parts separate entries of the source, which are not always exact repeats. Equal entries are not always repeated. Some structures have more than one record in an assay (separate samples or runs), and their calls can disagree. The source made the active and inactive calls. Rule for the calls: active = hit-call score of the fitted dose curve at least 0.9, where 1 is the maximum; inactive = score below 0.9.

Tests used:
[1] = read-out: Decorin, DCN (gene 1634); experiment: BSK_MyoF_Decorin: BioMAP Diversity Plus: MyoF Assay for Decorin Biomarker Activity (AID 2284265); conditions: primary human lung fibroblasts
Outline: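 Human lung fibroblasts in the MyoF system were exposed to compound for 24 h, after which decorin was quantified by ELISA. Activity was fitted in the positive direction relative to DMSO negative control.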

[2] = read-out: KRT18 (gene 3875); experiment: BSK_BF4T_Keratin818: BioMAP Diversity Plus: BF4T Assay for Keratin 818 Biomarker Activity (AID 2284266); conditions: primary human bronchial epithelial cells with fibroblasts
Outline: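 Keratin 8/18 levels quantified by ELISA after 24 h chemical treatment of bronchial epithelial cell/dermal fibroblast co-cultures, fitted in positive direction relative to DMSO. Parallel SRB staining tracks overt cytotoxicity.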

[3] = BSK_MyoF_SRB: Viability Assessment in the BioMAP Diversity Plus: MyoF Assay (AID 2284267); conditions: primary human lung fibroblasts;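 note: total protein by SRB absorbance in parallel cultures as cytotoxicity measure; cells assessed 24 h after compound addition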
Outline: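 Cytotoxicity read-out: after 10% TCA fixation, parallel human lung fibroblast cultures were stained with 0.1% SRB at 24 h post-dosing and read at 560 nm; DMSO served as baseline.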

[4] = read-out: Matrix Metallopeptidase 1 (MMP1), MMP1 (gene 4312); experiment: BSK_MyoF_MMP1: BioMAP Diversity Plus: MyoF Assay for Matrix Metallopeptidase 1 (MMP1) Biomarker Activity (AID 2284268); conditions: primary human lung fibroblasts
Outline: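 ELISA readout of MMP1 in primary human lung fibroblast cultures, 24 h post-dosing. Gain of signal versus DMSO vehicle control defines activity. Parallel SRB staining (0.1% after 10% TCA fixation, 560 nm) flags overt cytotoxicity.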

[5] = read-out: TIMP metallopeptidase inhibitor 1 (TIMP1), TIMP1 (gene 7076); experiment: BSK_MyoF_TIMP1: BioMAP Diversity Plus: MyoF Assay for TIMP metallopeptidase inhibitor 1 (TIMP1) Biomarker Activity (AID 2284269); conditions: primary human lung fibroblasts
Outline: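 TIMP-1 levels were determined by ELISA in human lung fibroblasts treated for 24 h. DMSO served as negative control and baseline for upward curve fitting.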

[6] = read-out: Matrix Metallopeptidase 1 (MMP1), MMP1 (gene 4312); experiment: BSK_BF4T_MMP1: BioMAP Diversity Plus: BF4T Assay for Matrix Metallopeptidase 1 (MMP1) Biomarker Activity (AID 2284270); conditions: primary human bronchial epithelial cells with fibroblasts
Outline: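 MMP-1 quantified by ELISA in primary human bronchial epithelial/dermal fibroblast co-cultures, 24 hours post-dosing, with DMSO as baseline; parallel sulforhodamine B staining (560 nm) tracks overt cytotoxicity.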

[7] = read-out: Tissue plasminogen activator (tPA), PLAT (gene 5327); experiment: BSK_BF4T_tPA: BioMAP Diversity Plus: BF4T Assay for Tissue plasminogen activator (tPA) Biomarker Activity (AID 2284272); conditions: primary human bronchial epithelial cells with fibroblasts
Outline: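 tPA level quantified by ELISA at 24 h post-treatment in bronchial epithelial/dermal fibroblast co-cultures, gain of signal scored against DMSO baseline. Parallel cultures stained with 0.1% SRB (560 nm) to flag overt cytotoxicity.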

[8] = read-out: Plasminogen Activator Inhibitor-1 (PAI1), SERPINE1 (gene 5054); experiment: BSK_BF4T_PAI1: BioMAP Diversity Plus: BF4T Assay for Plasminogen Activator Inhibitor-1 (PAI1) Biomarker Activity (AID 2284273); conditions: primary human bronchial epithelial cells with fibroblasts
Outline: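 PAI-1 levels quantified by ELISA 24 h post-dosing in bronchial epithelial cell plus dermal fibroblast cultures. Signal gain referenced to DMSO baseline. Sulforhodamine B total-protein staining of parallel wells checked cytotoxicity.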

[9] = BSK_BF4T_SRB: Viability Assessment in the BioMAP Diversity Plus: BF4T Assay (AID 2284274); conditions: primary human bronchial epithelial cells with fibroblasts
Outline: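 Cytotoxicity measured as total protein: cells fixed with 10% TCA, stained with 0.1% SRB, read at 560 nm. Bronchial epithelial/dermal fibroblast co-culture, 24 h after dosing, with positive-direction fitting relative to DMSO.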

[10] = read-out: urokinase Plasminogen Activator (uPA), PLAU (gene 5328); experiment: BSK_BF4T_uPA: BioMAP Diversity Plus: BF4T Assay for urokinase Plasminogen Activator (uPA) Biomarker Activity (AID 2284275); conditions: primary human bronchial epithelial cells with fibroblasts
Outline: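 uPA levels measured by ELISA at 24 hours in BF4T cultures (bronchial epithelial cells plus dermal fibroblasts) and compared with DMSO; cytotoxicity tracked in parallel cultures by sulforhodamine B staining.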

SMILES	outcome [1]	outcome [2]	outcome [3]	outcome [4]	outcome [5]	outcome [6]	outcome [7]	outcome [8]	outcome [9]	outcome [10]	AC50 [3]	AC50 [4]	AC50 [5]
FC(F)(F)COC(OCC(F)(F)F)OCC(F)(F)F	inactive	inactive	inactive	inactive	inactive	inactive	inactive	inactive	inactive	inactive			
Cc1cccc(O)c1C	inactive		inactive	inactive	inactive								
C[Si](C)(C)C(F)(F)C(F)(F)C(F)(F)F	inactive	inactive	inactive	inactive	inactive	inactive	inactive	inactive	inactive	inactive			
OCCC(F)(F)C(F)(F)C(F)(F)C(F)(F)F	inactive	inactive	inactive	inactive	inactive	inactive	inactive	inactive	inactive	inactive			
FC(F)(F)C(F)(F)C(F)(F)C(F)(F)C(F)(F)C(F)(F)I	inactive	inactive			inactive	inactive	inactive	inactive	inactive	inactive	25.6 µM (active) and 26.5 µM (active)	14 µM (active) and 21.6 µM (active)	
O=S(=O)(O)CCC(F)(F)C(F)(F)C(F)(F)C(F)(F)C(F)(F)C(F)(F)F	inactive	inactive	inactive	inactive	inactive	inactive	inactive	inactive	inactive	inactive			
FC(F)C(F)(F)COCC1CO1 (centres undefined)	inactive	inactive	inactive	inactive	inactive	inactive	inactive	inactive	inactive	inactive			
FC(F)=C(F)C(F)(F)C(F)(F)C(F)(F)C(F)(F)C(F)(F)C(F)(F)F	inactive	inactive	inactive	inactive	inactive	inactive	inactive	inactive	inactive	inactive			
NCC(F)(F)C(F)(F)C(F)(F)C(F)(F)F	inactive	inactive	inactive	inactive	inactive	inactive	inactive	inactive	inactive	inactive			307 nM (active)
O=C(Cl)C(F)(F)C(F)(F)C(F)(F)C(=O)Cl	inactive	inactive	inactive	inactive	inactive	inactive	inactive	inactive	inactive	inactive			
OC(O)(C(F)C(O)(O)C(F)(F)F)C(F)(F)F	inactive	inactive	inactive	inactive	inactive	inactive	inactive	inactive	inactive	inactive			991 nM (active)
OCc1c[nH]c2ccccc12	inactive		inactive		inactive							16.8 µM (active)	
S=P(N1CC1)(N1CC1)N1CC1	inactive		inactive	inactive	inactive								
